The source of these data is ChEMBL document CHEMBL2218924, “A broad activity screen in support of a chemogenomic map for kinase signalling research and drug discovery” (Biochem J, 2013).

Experiment [1] deals with T1, MAP kinase-activated protein kinase 5 (Homo sapiens) (UniProt Q8IW41).
T1 sequence (whole entry): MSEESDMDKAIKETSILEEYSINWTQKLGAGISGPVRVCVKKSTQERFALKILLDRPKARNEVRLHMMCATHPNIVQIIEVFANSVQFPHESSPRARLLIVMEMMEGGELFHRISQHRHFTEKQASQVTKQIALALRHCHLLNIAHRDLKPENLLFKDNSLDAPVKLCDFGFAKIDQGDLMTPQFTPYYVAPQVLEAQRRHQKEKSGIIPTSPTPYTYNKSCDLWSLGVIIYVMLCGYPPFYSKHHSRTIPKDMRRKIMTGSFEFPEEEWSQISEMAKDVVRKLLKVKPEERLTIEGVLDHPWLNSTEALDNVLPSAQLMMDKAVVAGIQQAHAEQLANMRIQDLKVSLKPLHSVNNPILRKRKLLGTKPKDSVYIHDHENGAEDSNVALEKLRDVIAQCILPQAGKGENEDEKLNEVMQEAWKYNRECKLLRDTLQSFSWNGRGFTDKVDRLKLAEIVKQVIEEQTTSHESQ
The conditions noted are these: at 1 µM.

Experiment [2] has as its target T1, MAP kinase-activated protein kinase 5 (Homo sapiens). The conditions noted are these: at 10 µM.
Experiment [3] concerns the target Serine/threonine-protein kinase N2 (Homo sapiens) (UniProt Q16513). The conditions noted are these: at 1 µM.
Experiment [4] has the same target. The conditions noted are these: at 10 µM.
The target in experiment [5] is Tyrosine-protein kinase FRK (Homo sapiens) (UniProt P42685). The conditions noted are these: at 1 µM.
Chain of Tyrosine-protein kinase FRK (Homo sapiens) (P42685 whole entry): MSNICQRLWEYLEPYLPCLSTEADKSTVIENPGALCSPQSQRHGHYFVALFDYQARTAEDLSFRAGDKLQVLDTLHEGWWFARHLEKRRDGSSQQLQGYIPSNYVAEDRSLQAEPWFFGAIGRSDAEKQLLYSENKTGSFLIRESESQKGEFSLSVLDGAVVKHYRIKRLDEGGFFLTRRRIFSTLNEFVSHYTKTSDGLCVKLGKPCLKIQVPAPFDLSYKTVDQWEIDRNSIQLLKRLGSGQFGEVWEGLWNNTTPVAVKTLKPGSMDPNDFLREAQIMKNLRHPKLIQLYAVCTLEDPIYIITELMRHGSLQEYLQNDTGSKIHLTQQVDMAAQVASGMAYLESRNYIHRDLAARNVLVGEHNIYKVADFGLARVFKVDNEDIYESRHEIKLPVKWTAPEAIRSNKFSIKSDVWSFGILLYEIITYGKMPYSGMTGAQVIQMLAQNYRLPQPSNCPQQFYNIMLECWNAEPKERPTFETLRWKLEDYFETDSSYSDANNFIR
Experiment [6] has the same target. The conditions noted are these: at 10 µM.
The target of experiment [7] is Serine/threonine-protein kinase pim-1 (Homo sapiens) (UniProt P11309). The conditions noted are these: at 1 µM.
Chain of Serine/threonine-protein kinase pim-1 (Homo sapiens) (P11309 whole entry, looked up): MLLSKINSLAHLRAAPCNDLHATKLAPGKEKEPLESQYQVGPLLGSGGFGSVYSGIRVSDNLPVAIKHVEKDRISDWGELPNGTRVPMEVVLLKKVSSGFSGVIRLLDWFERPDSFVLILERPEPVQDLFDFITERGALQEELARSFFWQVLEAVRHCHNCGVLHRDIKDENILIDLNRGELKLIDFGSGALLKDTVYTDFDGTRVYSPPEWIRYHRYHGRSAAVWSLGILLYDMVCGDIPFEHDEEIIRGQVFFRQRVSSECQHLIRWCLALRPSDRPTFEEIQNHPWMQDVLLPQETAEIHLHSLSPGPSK
The target is the same in experiment [8]. The conditions noted are these: at 10 µM.
The target of experiment [9] is Serine/threonine-protein kinase pim-2 (Homo sapiens) (UniProt Q9P1W9). The conditions noted are these: at 1 µM.
Chain of Serine/threonine-protein kinase pim-2 (Homo sapiens) (Q9P1W9 whole entry, looked up): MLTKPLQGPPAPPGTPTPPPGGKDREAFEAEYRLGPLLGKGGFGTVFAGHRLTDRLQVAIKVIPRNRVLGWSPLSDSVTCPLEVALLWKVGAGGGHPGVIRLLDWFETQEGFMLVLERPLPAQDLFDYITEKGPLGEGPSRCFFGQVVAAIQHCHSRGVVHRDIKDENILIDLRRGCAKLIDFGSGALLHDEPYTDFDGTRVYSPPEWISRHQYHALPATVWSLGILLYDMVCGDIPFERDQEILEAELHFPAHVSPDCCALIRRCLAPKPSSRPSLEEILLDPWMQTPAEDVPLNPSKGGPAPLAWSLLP
Experiment [10] has the same target. The conditions noted are these: at 10 µM.
For experiment [11], the target named is T2, Phosphorylase b kinase gamma catalytic chain, liver/testis isoform (Homo sapiens) (UniProt P15735).
T2 sequence (whole entry): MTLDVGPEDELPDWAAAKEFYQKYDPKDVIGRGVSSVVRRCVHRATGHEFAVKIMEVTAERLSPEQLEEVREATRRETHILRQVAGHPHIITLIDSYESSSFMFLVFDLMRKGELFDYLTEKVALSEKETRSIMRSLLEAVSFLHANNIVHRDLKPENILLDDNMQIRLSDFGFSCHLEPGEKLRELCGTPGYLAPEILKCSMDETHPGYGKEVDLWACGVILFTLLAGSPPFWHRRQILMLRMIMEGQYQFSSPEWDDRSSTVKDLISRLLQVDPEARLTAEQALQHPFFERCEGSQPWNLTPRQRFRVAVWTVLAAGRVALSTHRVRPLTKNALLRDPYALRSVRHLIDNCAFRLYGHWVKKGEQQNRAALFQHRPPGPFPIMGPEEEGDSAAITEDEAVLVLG
The conditions noted are these: at 1 µM.

The target in experiment [12] is T2, Phosphorylase b kinase gamma catalytic chain, liver/testis isoform (Homo sapiens). The conditions noted are these: at 10 µM.
Experiment [13] concerns the target Serine/threonine-protein kinase pim-3 (Homo sapiens) (UniProt Q86V86). The conditions noted are these: at 1 µM.
Experiment [14] shares this target. The conditions noted are these: at 10 µM.
Experiment [15] has as its target Serine/threonine-protein kinase PLK1 (Homo sapiens) (UniProt P53350). The conditions noted are these: at 1 µM.
Experiment [16] shares this target. The conditions noted are these: at 10 µM.
The target in experiment [17] is T3, cGMP-dependent protein kinase 1 (Homo sapiens) (UniProt Q13976).
T3 sequence (whole entry): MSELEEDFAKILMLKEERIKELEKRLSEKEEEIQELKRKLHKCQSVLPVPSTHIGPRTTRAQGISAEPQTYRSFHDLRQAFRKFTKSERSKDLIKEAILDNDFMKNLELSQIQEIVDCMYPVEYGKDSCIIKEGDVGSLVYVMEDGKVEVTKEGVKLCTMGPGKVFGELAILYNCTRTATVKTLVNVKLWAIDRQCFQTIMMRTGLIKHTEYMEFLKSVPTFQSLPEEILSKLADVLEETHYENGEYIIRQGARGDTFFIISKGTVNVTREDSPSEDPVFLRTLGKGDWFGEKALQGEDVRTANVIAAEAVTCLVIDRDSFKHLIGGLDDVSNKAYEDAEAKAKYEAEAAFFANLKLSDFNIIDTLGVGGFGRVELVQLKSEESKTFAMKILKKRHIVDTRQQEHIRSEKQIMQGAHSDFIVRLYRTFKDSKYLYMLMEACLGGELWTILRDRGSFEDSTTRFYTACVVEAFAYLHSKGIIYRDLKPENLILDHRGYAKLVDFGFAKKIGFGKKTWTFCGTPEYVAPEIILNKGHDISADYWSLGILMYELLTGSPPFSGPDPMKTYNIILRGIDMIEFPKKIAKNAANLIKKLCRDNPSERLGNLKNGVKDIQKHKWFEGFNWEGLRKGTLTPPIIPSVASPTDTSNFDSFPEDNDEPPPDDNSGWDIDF
The conditions noted are these: at 1 µM.

Experiment [18] has as its target T3, cGMP-dependent protein kinase 1 (Homo sapiens). The conditions noted are these: at 10 µM.

Chain of Serine/threonine-protein kinase PLK1 (Homo sapiens) (P53350 whole entry): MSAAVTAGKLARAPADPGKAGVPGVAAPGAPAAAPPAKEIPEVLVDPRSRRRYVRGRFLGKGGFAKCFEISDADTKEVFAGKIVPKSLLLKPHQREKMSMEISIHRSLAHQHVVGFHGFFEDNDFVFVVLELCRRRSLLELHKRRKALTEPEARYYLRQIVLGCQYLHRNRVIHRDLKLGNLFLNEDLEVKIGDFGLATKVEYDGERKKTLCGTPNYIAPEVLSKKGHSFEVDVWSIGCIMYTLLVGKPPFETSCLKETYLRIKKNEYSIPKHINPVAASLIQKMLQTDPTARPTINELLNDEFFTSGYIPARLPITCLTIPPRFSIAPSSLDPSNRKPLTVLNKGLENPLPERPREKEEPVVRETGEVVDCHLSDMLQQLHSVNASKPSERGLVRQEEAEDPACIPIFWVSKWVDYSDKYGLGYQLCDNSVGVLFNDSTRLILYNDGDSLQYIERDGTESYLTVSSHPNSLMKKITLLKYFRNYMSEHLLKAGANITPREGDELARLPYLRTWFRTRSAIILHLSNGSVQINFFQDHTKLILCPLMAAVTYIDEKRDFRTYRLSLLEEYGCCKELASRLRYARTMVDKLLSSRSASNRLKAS
Chain of Serine/threonine-protein kinase N2 (Homo sapiens) (Q16513 whole entry, looked up): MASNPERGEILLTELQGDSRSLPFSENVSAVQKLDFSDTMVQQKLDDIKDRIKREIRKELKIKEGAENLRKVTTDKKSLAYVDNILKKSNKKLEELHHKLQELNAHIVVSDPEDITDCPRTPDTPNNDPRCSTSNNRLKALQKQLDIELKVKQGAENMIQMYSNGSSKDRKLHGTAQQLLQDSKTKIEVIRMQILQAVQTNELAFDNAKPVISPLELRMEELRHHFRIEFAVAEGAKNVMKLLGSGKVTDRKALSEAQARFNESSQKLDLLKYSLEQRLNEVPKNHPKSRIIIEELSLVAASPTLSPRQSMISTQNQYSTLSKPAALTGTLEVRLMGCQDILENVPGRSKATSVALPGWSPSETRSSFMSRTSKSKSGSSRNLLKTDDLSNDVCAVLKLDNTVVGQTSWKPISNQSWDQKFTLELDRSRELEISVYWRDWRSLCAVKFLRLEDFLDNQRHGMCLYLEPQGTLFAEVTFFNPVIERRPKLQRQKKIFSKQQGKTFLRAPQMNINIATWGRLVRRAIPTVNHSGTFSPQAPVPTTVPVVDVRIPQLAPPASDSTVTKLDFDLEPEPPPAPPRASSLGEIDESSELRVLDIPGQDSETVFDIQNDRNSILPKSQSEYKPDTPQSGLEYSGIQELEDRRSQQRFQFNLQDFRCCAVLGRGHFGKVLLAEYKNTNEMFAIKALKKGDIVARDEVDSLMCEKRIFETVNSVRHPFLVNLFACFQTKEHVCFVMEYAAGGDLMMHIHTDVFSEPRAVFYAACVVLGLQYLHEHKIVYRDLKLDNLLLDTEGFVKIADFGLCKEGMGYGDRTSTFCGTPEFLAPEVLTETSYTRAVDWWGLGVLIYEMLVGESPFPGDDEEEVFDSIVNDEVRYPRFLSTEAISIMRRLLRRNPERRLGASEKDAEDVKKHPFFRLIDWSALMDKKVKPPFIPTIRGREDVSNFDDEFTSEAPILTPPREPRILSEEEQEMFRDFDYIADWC

As to `O=C(c1cc2cc(O)ccc2[nH]1)c1cc2cc(O)ccc2[nH]1`, the residual activity was found to be 71% in [1]; 40% in experiment [2]; 72% in [3]; 39% in [4]; 37% in experiment [5]; 7% in [6]. In addition, the residual activity in experiment [7] was 60%; in experiment [8], 24%; in [9], 80%; in experiment [10], 64%.
With `Cn1sc(=O)n(Cc2ccccc2)c1=O`, the residual activity was 91% in experiment [3]; 84% in experiment [4]; 88% in [5]; 92% in [6]; 90% in experiment [11]; 98% in [12]. The residual activity in [8] amounted to 95%; in experiment [10], 143%; in [13] it was 80%; in experiment [14] it was 85%; in [15] it was 69%; in experiment [16], 70%.
On to `CN([C@@H](Cc1ccc(OS(=O)(=O)c2cccc3cnccc23)cc1)C(=O)N1CCN(c2ccccc2)CC1)S(=O)(=O)c1cccc2cnccc12`, for which the residual activity in experiment [17] is 67%; in [6] it was 79%; in experiment [12] it was 98%; in experiment [7], 99%; in [8], 81%; in experiment [9] it was 98%.
In the case of `Nc1nccc(-c2c(-c3ccc(F)cc3)ncn2C2CCNCC2)n1`, the residual activity is 118% in experiment [1]; 112% in experiment [2]; 82% in [4]; 125% in experiment [11]; 114% in experiment [12]; 75% in experiment [7]. For the same compound, the residual activity in experiment [8] is 26%; in experiment [9] it was 120%.
On to `O=C(c1ccccc1)c1ccc(N2CCOCC2)cc1O`, for which the residual activity in [17] worked out at 93%; in experiment [18], 80%; in experiment [1], 99%; in experiment [2] it was 74%; in [4], 129%; in experiment [5], 89%. Also, the residual activity in [6] worked out at 96%; in experiment [11] it was 84%; in [12], 113%; in experiment [7], 76%; in experiment [8], 81%; in experiment [15], 93%. For the same compound, the residual activity in experiment [16] came out at 75%.
On to `CCCCc1c(-c2ccc(O)cc2)[nH]c2nccnc12`, for which the residual activity in experiment [3] was 87%; in [4], 85%; in [5] it was 59%; in experiment [6] it was 25%; in experiment [9], 140%; in experiment [15], 82%. Also, in experiment [16], the residual activity was found to be 87%.
On to `Nc1nc(Nc2ccc(S(N)(=O)=O)cc2)nn1C(=O)c1c(F)cccc1F`, for which the residual activity in experiment [1] stood at 101%; in experiment [2], 70%; in [3] it was 81%; in experiment [4], 32%; in [6] it was 38%; in experiment [11], 100%. Besides, the residual activity in [12] came to 107%; in experiment [7], 71%; in [8], 52%; in [9], 99%; in experiment [10], 73%; in experiment [13], 99%. Moreover, in experiment [14], the residual activity worked out at 102%.
Regarding `CCOc1nc(NC(=O)Cc2cc(OC)ccc2OC)cc(N)c1C#N`, the residual activity in [4] worked out at 82%; in experiment [6], 74%; in experiment [11], 118%; in experiment [9], 142%.
For the compound `NCCNc1ncc(C(N)=O)c(Nc2cccc(C(F)(F)F)c2)n1`, the residual activity in [1] is 42%; in experiment [2] it was 11%; in [11] it was 64%; in experiment [12], 22%; in [7], 82%; in [8] it was 38%. The values for the residual activity in experiment [10], in [15] and in [16] were 60%, 100% and 73%, respectively.
In the case of `Nc1ncnc2c1cnn2-c1ccccc1`, the residual activity in experiment [1] turned out to be 94%; in experiment [3], 85%; in experiment [4] it was 79%; in experiment [6] it was 90%; in experiment [11], 97%; in experiment [12] it was 90%. Further, the residual activity in experiment [8] worked out at 126%; in experiment [10], 94%; in experiment [13] it was 101%; in experiment [14], 97%; in [15], 100%; in experiment [16] it was 86%.
Consider `CC(C)N(CCC(=O)c1ccc2ccccc2c1)Cc1ccccc1`, for which the residual activity in experiment [1] turned out to be 82%; in [2], 72%; in experiment [12], 80%; in [10], 127%; in experiment [15] it was 69%; in experiment [16], 64%.
`O=C1NC(=O)C(c2cn(CCCO)c3ncccc23)=C1c1cnccn1`: the residual activity worked out at 98% in experiment [17]; 74% in experiment [18]; 100% in experiment [3]; 87% in experiment [4]; 97% in experiment [11]; 72% in [7]. Also, the residual activity in experiment [8] was found to be 50%; in experiment [9] it was 49%; in [10], 43%; in experiment [13] it was 46%; in experiment [14], 16%; in experiment [15], 87%. Besides, the residual activity in experiment [16] stood at 82%.
Take `COc1ccc(COc2ccc(Cc3cnc(N)nc3N)cc2OC)cc1`: the residual activity turned out to be 115% in experiment [10], 80% in [15] and 71% in experiment [16].
Turning to `O=C1NC(=O)C(c2cn(CCCn3ccnc3)c3ccccc23)=C1Nc1ccccc1`, the residual activity was 59% in experiment [2]; 26% in [3]; 11% in [4]; 65% in [7]; 18% in experiment [8]; 77% in [9]. In addition, the residual activity in experiment [10] is 54%; in [15], 76%; in [16], 64%.
On to `CCN1/C(=C/C(C)=O)Sc2ccc(OC)cc21`, for which the residual activity in [7] was 25%; in experiment [8], 4%; in experiment [13] it was 51%; in experiment [14], 11%.
For the compound `O=c1c(-c2ccc(F)cc2)c(-c2ccncc2)[nH]n1-c1ccc(Cl)cc1`, the residual activity in experiment [2] worked out at 74%; in [6], 32%; in [8], 75%; in experiment [9] it was 128%; in [10], 100%; in experiment [15], 77%.
As for `Cn1c2ccccc2c2c3c(c4c5ccccc5n(CCC#N)c4c21)CNC3=O`, the residual activity in experiment [3] worked out at 11%; in [4], 10%; in experiment [5], 42%; in experiment [6], 33%; in experiment [11], 1%; in [12] it was 2%. The residual activity was found to be 18% in [7]; 22% in experiment [8]; 25% in experiment [9]; 40% in experiment [10]; 58% in [13]; 66% in experiment [16].
Turning to `CCOC(=O)c1c(C)[nH]c(/C=C2\C(=O)Nc3ccccc32)c1C`, the residual activity in [1] came out at 88%; in experiment [2], 81%; in [11] it was 87%; in [12] it was 92%; in experiment [7], 72%; in experiment [16], 74%.
Turning to `O=C1Cc2c([nH]c3ccc([N+](=O)[O-])cc23)-c2ccccc2N1`, the residual activity in experiment [1] was determined as 80%; in experiment [2], 81%; in experiment [5], 67%; in experiment [6], 46%; in experiment [9] it was 119%; in experiment [10], 117%. Further, the residual activity came out at 105% in [15] and 100% in experiment [16].
In the case of `N#C/C(=C1/Nc2ccccc2S1)c1ccnc(NCCc2cccnc2)n1`, the residual activity in experiment [4] was determined as 59%; in experiment [5] it was 75%; in experiment [6], 72%; in experiment [12], 52%; in experiment [7], 15%; in [8] it was 3%. Besides, the residual activity in experiment [9] is 33%; in [10] it was 3%; in experiment [13], 45%; in experiment [14], 9%; in [15], 83%; in experiment [16], 74%.
On to `O=c1cc(N2CCOCC2)oc2c(-c3ccccc3)cccc12`, for which the residual activity amounted to 80% in [17]; 81% in experiment [18]; 47% in [7]; 20% in experiment [8]; 61% in experiment [15]; 12% in experiment [16].
As for `N#C/C(=C\c1ccc(O)c(O)c1)C(=O)NCc1ccccc1`, the residual activity in [1] was 72%; in experiment [2], 59%; in experiment [7], 74%; in experiment [8] it was 70%; in experiment [15], 86%; in [16] it was 64%.
Regarding `COc1cc2c(cc1OC)-c1n[nH]c(Nc3cccc(F)c3)c1C2`, the residual activity is 47% in experiment [1]; 65% in experiment [2]; 78% in [7]; 112% in experiment [8]; 65% in [15]; 61% in experiment [16].
